What all share (details): concentration: 1 μM, replicates: in singlicate; n = 1
Assay [1] relates to T1, BIKE.
T1 construct: gene BMP2K

Assay [2] relates to BLK.
The subject of assay [3] is BMPR1A.
Assay [4] deals with BMPR1B.
Assay [5] relates to BMPR2.
For assay [6], the system named is BMX.
Assay [7] concerns BRAF.
In assay [8] the test system is T2, BRK.
T2 construct: gene PTK6

Assay [9] has as its system BRSK1.
The test system of assay [10] is BRSK2.
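Also: KINOMEscan kinase panel screen.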

As to `COc1ccc2cc(-c3nc(-c4ccccc4C(C)C)[nH]c3-c3ccncc3)ccc2c1` [SB-660566], the “%Inh” value in [1] came to 0%; in assay [2] it was 0%; in assay [3], 17%; in [4] it was 0%; in assay [5], 5%; in assay [6] it was 0%. The “%Inh” value is given as 6% in assay [7], 22% in assay [8], 4% in assay [9] and 10% in assay [10].

Consider `COc1ccc(Nc2nccc(-c3ccc(NC(=O)c4cc5cc(F)ccc5[nH]4)cc3)n2)cc1` [GSK1229496], for which the “%Inh” value worked out at 33% in [1]; 0% in assay [2]; 0% in [3]; 0% in [4]; 21% in assay [5]; 16% in [6]. Also, the “%Inh” value in assay [7] came out at 0%; in assay [8] it was 16%; in assay [9], 0%; in [10], 0%.

As to `Cc1c(Cn2c(C)c(C)n3c(=O)cc(N4CCOCC4)nc23)cccc1C(F)(F)F` [GSK2328680], the “%Inh” value was 2% in [1]; 29% in [2]; 6% in [3]; 0% in [4]; 5% in assay [5]; 14% in [6]. In addition, the “%Inh” value in [7] is 0%; in assay [8], 6%; in assay [9], 0%; in assay [10], 0%.

Regarding `COC(=O)c1cccc(NC(=O)NC2CCN(c3ccnc(Nc4ccc(F)cc4)n3)C2)c1` (centres unmarked) [GSK1379725], the “%Inh” value in assay [1] was 20%; in assay [2], 26%; in [3] it was 0%; in [4], 0%; in [5], 0%; in [6], 0%. The “%Inh” value in assay [7] is reported as 0%; in [8], 8%; in [9], 0%; in assay [10] it was 0%.

With `Cn1cncc1C(=O)NC1CCN(c2ccnc(Nc3ccc(F)cc3)n2)C1` (centres unmarked) [GSK1379717], the “%Inh” value stood at 7% in assay [1]; 0% in [2]; 5% in assay [3]; 0% in [4]; 6% in assay [5]; 0% in assay [6]. For the same molecule, the “%Inh” value in [7] came to 0%; in [8], 0%; in assay [9], 1%; in assay [10], 0%.

For `CNCc1ccc2nc(NC(=O)c3ccc(C(C)(C)C)cc3)cn2c1`, the “%Inh” value was determined as 15% in assay [1]; 0% in assay [2]; 17% in assay [3]; 14% in [4]; 19% in assay [5]; 0% in assay [6]. The “%Inh” value in assay [7] is given as 18%; in [8], 2%; in assay [9], 9%; in assay [10], 0%.

Consider `Cc1ccc(-c2nc(Nc3ccncc3)c3ccccc3n2)s1` [GSK189015], for which the “%Inh” value in assay [1] was found to be 37%; in assay [2], 29%; in assay [3], 0%; in assay [4], 0%; in assay [5], 0%; in [6], 23%. In addition, the “%Inh” value in assay [7] is given as 6%; in assay [8] it was 4%; in [9], 20%; in assay [10], 0%.

For `CCc1ccc(-c2ccc3c(c2)-c2n[nH]cc2S(=O)(=O)N3C)cc1`, the “%Inh” value in [1] is 12%; in [2] it was 9%; in assay [3], 0%; in [4] it was 0%; in assay [5] it was 0%; in [6], 0%. Besides, the “%Inh” value was determined as 0% in [7], 0% in assay [8], 0% in assay [9] and 4% in [10].

As to `Cn1cnc2c(N)ncnc21` [SKF-97623], the “%Inh” value in [1], in assay [2], in [3], in assay [4], in assay [5] and in assay [6] was 0% in each case. For the same molecule, the “%Inh” value in [7] came out at 0%; in assay [8], 0%; in assay [9] it was 24%; in assay [10] it was 0%.

As to `COc1ccc(Nc2nccc(N3CCC(NC(=O)c4cc5ccccc5s4)C3)n2)cc1` (centres unmarked) [GSK1379738], the “%Inh” value in [1] was found to be 13%; in assay [2] it was 0%; in assay [3], 0%; in assay [4] it was 0%; in assay [5] it was 11%; in assay [6], 0%. Moreover, the “%Inh” value in assay [7], in [8], in assay [9] and in [10] was 0% each time.

For `CNc1nc(-c2ccc3c(N)n[nH]c3c2)cc(N2C[C@@H](C(=O)NC3CCCCC3)OC[C@H]2C)n1` [GSK2375584], the “%Inh” value in [1] was determined as 24%; in assay [2], 0%; in [3], 0%; in assay [4], 0%; in [5] it was 0%; in assay [6], 23%. The “%Inh” value came to 0% in assay [7], 14% in [8], 14% in assay [9] and 19% in [10].

As for `Cc1ccc(NC(=O)Nc2ccc(Cl)c(C(F)(F)F)c2)cc1-c1ccc(C(=O)Nc2ccncc2)cc1` [GSK1398470], the “%Inh” value in assay [1] stood at 8%; in [2], 7%; in [3], 6%; in assay [4], 0%; in [5], 0%; in assay [6] it was 21%. The “%Inh” value in assay [7] came out at 73%; in assay [8], 29%; in assay [9], 7%; in assay [10], 0%.

Take `CS(=O)(=O)CCNCc1nc(-c2ccc3ncnc(Nc4ccc5c(cnn5Cc5ccccc5)c4)c3c2)cs1.Cl.Cl` [GW569716]: the “%Inh” value turned out to be 0% in assay [1]; 38% in assay [2]; 0% in [3]; 0% in assay [4]; 16% in [5]; 2% in assay [6]. In addition, the “%Inh” value in [7] was found to be 0%; in assay [8] it was 17%; in assay [9], 0%; in assay [10] it was 0%.

For `Nc1cccc(-c2ccc3c(N)n[nH]c3c2)n1` [GSK2192730], the “%Inh” value in assay [1] stood at 74%; in assay [2], 0%; in [3], 2%; in assay [4], 16%; in assay [5] it was 0%; in assay [6] it was 1%. The “%Inh” value in [7] turned out to be 0%; in assay [8], 0%; in assay [9] it was 55%; in assay [10], 37%.

With `O=C(Nc1n[nH]c2nc(-c3cccs3)c(Br)cc12)C1CCCC1` [SB-743341], the “%Inh” value in assay [1] is given as 12%; in assay [2], 0%; in [3], 28%; in assay [4], 19%; in assay [5], 46%; in [6] it was 14%. In addition, the “%Inh” value in [7] worked out at 7%; in [8], 12%; in assay [9], 63%; in assay [10], 66%.

With `O=C(Nc1n[nH]c2nc(-c3cccs3)c(Br)cc12)C1CC1` [SB-735297], the “%Inh” value in [1] is 26%; in [2], 0%; in assay [3], 0%; in assay [4] it was 0%; in assay [5], 26%; in assay [6], 9%. Moreover, the “%Inh” value in assay [7] stood at 0%; in assay [8], 0%; in assay [9], 66%; in assay [10], 53%.

As for `O=c1cc(N2CCOCC2)nc2n(Cc3ccccc3F)ccn12` [GSK2297428], the “%Inh” value is recorded as 0% in assay [1]; 21% in assay [2]; 0% in assay [3]; 0% in assay [4]; 0% in assay [5]; 13% in assay [6]. Moreover, the “%Inh” value turned out to be 0% in assay [7], 36% in assay [8], 0% in assay [9] and 100% in assay [10].

(Values after PMC5540273 (PLoS ONE, 2017).)
